The list is not random: actives were taken first. Their share in the collection is about 7.2%.
MARV entry inh: blocks Marburg virus binding to or entry into cells | Marburg virus pseudotyped entry inhibition, cell reporter | Potency, µM (series often up to 37.8 µM), for the others: at the top dose activity change, negative = inhibition, hits mostly inhibitors | actives 1.8% (n = 300,000) | AID 540276; calls by dose curve; tested in HEK293 cells
FMDV inh: blocks foot and mouth disease virus; FMDV antiviral cell-based qHTS; Potency, µM (highest dose often 57.9 µM), for inactives: at the top dose activity change, negative = inhibition, most hits filed as inhibitors; actives 1.2% (n = 410,000); AID 1159524; calls by dose curve; tested in HEK293T cells; note: read-out not given here; nearly all actives have a fitted effect of over 45% in size
Sm TGR inh: blocks Schistosoma mansoni thioredoxin glutathione reductase. Q962Y6. purified TGR, DTNB reduction, TNB absorbance 405 nm. Potency, µM (titrated, usually from 114 µM), for inactives: top-dose activity change, negative = inhibition, actives largely listed as inhibitors. actives 3% (n = 360,000). AID 485364; note: nearly all actives have a fitted effect of over 60% in size
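First, TGR (20 nM dispensed) and NADPH were mixed with compound. Second, a 15 min room-temperature incubation followed. Third, further NADPH and then DTNB were added to start the reaction. Finally, TNB absorbance was monitored kinetically.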
Lassa entry inh: inhibitors of Lassa virus binding or cell entry | Lassa virus pseudotype entry inhibition, cell reporter | Potency, µM (titrated, usually from 37.9 µM), for inactives: at the top dose activity change, negative = inhibition, actives largely listed as inhibitors | actives 1.2% (n = 300,000) | AID 540256; calls by dose curve; tested in HEK293 cells; note: nearly all actives have a fitted effect of over 50% in size
RE007 growth inh: less growth of the S. pombe RE007 Vpr strain | S. pombe RE007 Vpr strain, BacTiter-Glo ATP luminescence, 24 h | Potency, µM (titrated, usually from 92.2 µM), inactives show at the top dose activity change, negative = less growth, actives largely listed as inhibitors | actives 0.21% (n = 360,000) | AID 651644; active = well fitted falling curve with a large enough effect; inconclusive = small, poorly fitted or top-dose-only effect; inactive = no such curve, though single readings can be large or run the other way; note: nearly all actives have a fitted effect of over 50% in size
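Fission yeast RE007 carrying one integrated HIV-1 vpr copy, seeded at OD 0.01 in PMG+AL medium with 23 nL pinned compound. Grown 24 h at 30 degrees; viability read by BacTiter-Glo luminescence after 5 min.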
HCV inh: HCV inhibition. AID 651820. actives 3.4% (n = 340,000). Potency, µM (doses to about 41.8 µM), for the others: top-dose activity change, negative = inhibition, hits mostly inhibitors. Huh7.5.1 HCVcc-Cre infection, luciferase reporter, 44 h
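Luciferase read-out (15 sec integration) after a 15 min room-temperature substrate step quantifies HCVcc-Cre infection. Cells, 1,000 per well, had compound added 4 h post-plating, then virus at ~0.5 moi, and were cultured 44 h.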
Numbers without * were called inactive; [ ] = dose if it differs, or a comment. Unless noted, calls come from the whole dose curve; as a rule, active = well fitted curve in the direction sought with a large enough effect; inconclusive = small, poorly fitted or top-dose-only effect, or another doubt; inactive = no such curve, though single readings can be large; an effect the other way counts as inactive or inconclusive. % is set by controls: 0 for no effect and ±100 for the full control effect; potency is the fitted concentration of half-maximal effect.

For S=c1[nH]nc(COc2ccccc2)n1/N=C/C(Cl)=C/c1ccccc1 the results were MARV entry inh 2%, FMDV inh 35µM*, Sm TGR inh 8%, Lassa entry inh 18µM*, RE007 growth inh -18% and HCV inh -27%.
For COC(=O)c1cc(NCc2c(F)cccc2Cl)ccc1N1CCOCC1 the results were MARV entry inh 5%, FMDV inh -20%, Sm TGR inh 0%, Lassa entry inh -35%, RE007 growth inh -5% and HCV inh inconclusive.
Screening O=C(CN1CCN(S(=O)(=O)c2ccc(Cl)cc2)CC1)c1ccc(O)c(O)c1 returned FMDV inh -19%, Sm TGR inh 20µM*, RE007 growth inh 0% and HCV inh -9%.
Screening COc1cccc(N2CCN(C(=O)C3CCN(S(=O)(=O)c4cccc5nonc45)CC3)CC2)c1 returned FMDV inh 0%, Sm TGR inh -7% and Lassa entry inh -14%[46.1 µM].
For CCN1C(=O)S/C(=C/c2ccc(Oc3ccc([N+](=O)[O-])cn3)c(OC)c2)C1=O the results were FMDV inh -17%, Sm TGR inh 1%, RE007 growth inh -10% and HCV inh -19%.
`Cc1c(C(c2ccc(O)cc2)c2c(O)c3ccccc3oc2=O)c(=O)n(-c2ccccc2)n1C` (configuration not stated) gave MARV entry inh 24%[46.1 µM], FMDV inh 10%, Sm TGR inh 14µM*, Lassa entry inh 22%[46.1 µM], RE007 growth inh -15% and HCV inh 4%.
`COc1ccc(NC(=O)CCNC(=O)N2CC(=O)Nc3ccccc32)cc1OC` gave FMDV inh -16% and RE007 growth inh -17%.
`CC(=O)c1ccc(OCc2cc(C(=O)N(C)CCOc3ccc(C)cc3)no2)cc1` gave FMDV inh 0%, Sm TGR inh 4%, RE007 growth inh -5% and HCV inh 13µM*.
CCCCC1OC23CCCCC2C(C#N)(C(=N)O3)C1(C#N)C#N (configuration not stated) was read as MARV entry inh 7%, FMDV inh 25µM*, Sm TGR inh 0%, Lassa entry inh -16%, RE007 growth inh 16% and HCV inh 14%.
`COc1ccc(OCC(=O)O/N=C(\N)Cc2ccc(Cl)cc2)cc1` gave MARV entry inh -20%[46.1 µM], FMDV inh 1%, Sm TGR inh 2%, Lassa entry inh 2%, RE007 growth inh inconclusive and HCV inh 5%.
Cc1ccccc1Cn1c(C)nc2ccccc21 was read as MARV entry inh inconclusive, FMDV inh inconclusive, Sm TGR inh -21%, Lassa entry inh inconclusive, RE007 growth inh 5% and HCV inh 5.6µM*.
`COc1cccc(O)c1CN1CCC(C(=O)Nc2ccc(-c3cccc(C)c3)cc2)CC1` gave MARV entry inh inconclusive, FMDV inh inconclusive, Sm TGR inh -17%, Lassa entry inh inconclusive, RE007 growth inh -7% and HCV inh 1µM*.
For COc1ccc(N2C(=O)[C@@H]3C[C@H]2CN3Cc2cccn2-c2nccs2)cc1Cl the results were FMDV inh 4%.
Screening O=C(c1cccc(F)c1)N1CCC[C@@]2(CCN(c3ccccc3)C2)C1 returned FMDV inh -22%.
Screening CCCCCN1C(C(=O)c2ccccc2)=C(NC(=O)c2ccc(OC)cc2)c2ccccc2S1(=O)=O returned MARV entry inh inconclusive, FMDV inh -6%, Sm TGR inh 6% and Lassa entry inh inconclusive.
For CC(=O)c1cccc(NC(=O)c2ccc(N(Cc3ccccc3)S(C)(=O)=O)cc2)c1 the results were MARV entry inh -23%, FMDV inh 32µM*, Sm TGR inh -1%, Lassa entry inh 1%, RE007 growth inh -5% and HCV inh -26%.
CCCn1cc(SCC(=O)Nc2ccc3c(c2)OCO3)c2ccccc21 was read as FMDV inh -9%, Sm TGR inh 8%, RE007 growth inh 25% and HCV inh 14µM*.
`COCC(=O)N1CCC2(CC1)CN(C(=O)Nc1ccccc1)C2` gave FMDV inh -10%.
`CCOC(=O)C1=C(Cc2ccc(Cl)cc2)C(=O)c2ccccc2C1=O` gave MARV entry inh inconclusive, FMDV inh inconclusive, Sm TGR inh 3.5µM*, Lassa entry inh 23µM*, RE007 growth inh 35µM* and HCV inh 11µM*.
`COc1ccc(-c2nc3ccc(C(=O)NCC(OC)OC)cc3nc2-c2ccc(OC)cc2)cc1` gave MARV entry inh inconclusive, FMDV inh inconclusive, Sm TGR inh 0%, Lassa entry inh -10%, RE007 growth inh 15% and HCV inh inconclusive.
For O=C(CC1NCCNC1=O)Nc1cccc(F)c1 (configuration not stated) the results were MARV entry inh inconclusive, FMDV inh -8%, Sm TGR inh -3% and Lassa entry inh 16%[46.1 µM].
CS(=O)(=O)c1ccc(C(=O)OCC(=O)NC(=O)C2CCCCC2)cc1[N+](=O)[O-] was read as MARV entry inh inconclusive, FMDV inh 22µM*, Sm TGR inh 7.1µM*, Lassa entry inh inconclusive, RE007 growth inh -9% and HCV inh -1%.
CCOc1ccc(-c2nnc(SCC(=O)Nc3cccc(C#N)c3)o2)cc1 was read as MARV entry inh 0%[46.1 µM], FMDV inh -6%, Sm TGR inh 10µM* and Lassa entry inh 27%[46.1 µM].
`Cc1ccc(C(O)(C(=O)NN(C(=O)c2ccccc2)c2ccccc2)c2ccc(C)cc2)cc1` gave MARV entry inh inconclusive, FMDV inh 8%, Sm TGR inh -3%, Lassa entry inh -6%, RE007 growth inh 33% and HCV inh 4%.
For COc1ccc(C(=O)Nn2c(SCC(=O)N3CCC(C)CC3)nc3ccccc3c2=O)cc1 the results were MARV entry inh 1.6µM*, FMDV inh 11µM*, Sm TGR inh 17%, Lassa entry inh 8.2µM*, RE007 growth inh 0% and HCV inh -5%.
For CN(C)CCCN(C(=O)CCOc1ccccc1)c1nc2c(F)cccc2s1 the results were FMDV inh -13%, Sm TGR inh 0.4µM*, RE007 growth inh -15% and HCV inh inconclusive.
`COc1cc(CNc2nc(C)c(-c3ccn(CC4CCCN(C)C4)n3)s2)ccc1F` (configuration not stated) gave FMDV inh 0%.
Screening O=C(Nc1ccc(-c2nc3ncccc3o2)cc1)c1ccc(Br)o1 returned MARV entry inh -4%, FMDV inh -12%, Sm TGR inh inconclusive, Lassa entry inh inconclusive, RE007 growth inh -21% and HCV inh -5%.

From PubChem
